D1 agonist: agonists of human D1 dopamine receptor. P21728. HEK293 T-REx D1 cells, calcium flux, agonist mode. activation, % at 2 µM. 1% of 360,000 active; in the data active = activation above about 30%; note: 0% is about no effect
Target sequence (P21728 whole entry, looked up): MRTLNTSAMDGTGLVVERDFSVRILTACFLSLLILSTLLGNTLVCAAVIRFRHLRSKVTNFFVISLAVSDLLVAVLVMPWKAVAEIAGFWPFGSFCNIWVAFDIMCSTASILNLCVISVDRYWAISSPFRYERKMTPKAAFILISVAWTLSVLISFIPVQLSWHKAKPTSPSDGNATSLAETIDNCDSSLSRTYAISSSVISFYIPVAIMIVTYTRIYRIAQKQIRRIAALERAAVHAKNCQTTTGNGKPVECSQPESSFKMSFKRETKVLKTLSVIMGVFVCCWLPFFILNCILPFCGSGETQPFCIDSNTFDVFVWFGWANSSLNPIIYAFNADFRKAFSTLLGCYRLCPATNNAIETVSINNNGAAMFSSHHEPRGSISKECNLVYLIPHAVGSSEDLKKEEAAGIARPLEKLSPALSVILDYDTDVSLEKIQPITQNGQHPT
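Tetracycline-induced HEK293 TREx D1 cells, force-coupled to calcium signalling, were dye-loaded with a no-wash calcium kit. Compound was pin-added after a 10 s baseline. Fluorescence was read kinetically at 1 cycle/s for 180 s, with calcium rises flagged as agonism.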
D3 antag: antagonists of human D3 dopamine receptor. D3R cells, DiscoveRx beta-arrestin luminescence, antagonist mode; hits give low values. max response, negative = inhibition, %. 2.5% of 360,000 active. AID 652054; in the data active = max response below about -50%; inconclusive = no clear call, values can overlap the other calls; note: % is set by controls: 0 for no effect and ±100 for the full control effect
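Cells plated overnight at 1500 cells/well, then exposed to library compounds with dopamine controls for 90 minutes at 37 degrees C. DiscoveRx reagent added for 30–60 minutes at room temperature; luminescence read, quantitative HTS format.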
DRD3 agonist: agonists of human D3 dopamine receptor; P35462; AID 652048; D3R DiscoveRx beta-arrestin cells, luminescence, 90 min; 0.58% of 410,000 active; max activation, %; in the data active = max activation above about 30%; note: 0% is about no effect
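Agonist-mode cell screen: cells plated at 1500/well and incubated overnight at 37 °C, then exposed to library compounds for 90 min at 37 °C. Detection reagent was added for 30–60 min at room temperature, and luminescence was read.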
D1 antag: blocks dopamine activation of the human D1 receptor. HEK293 TREx D1 cells, calcium flux, dopamine EC80; hits give low values. activity change, negative = inhibition, % at 10 µM. 3.2% of 360,000 active; in the data active = activity change below about -30%; note: % is set by controls: 0 for no effect and ±100 for the full control effect
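Inducible Hek293 Trex D1 cells (tetracycline, overnight, 30 C). Calcium dye 30–90 min RT. Antagonist mode: EC80 dopamine added after 180 s compound read.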
D1 potentiator: potentiators of human D1 dopamine receptor | P21728 | 0.036% of 360,000 active | potentiation, % at 10 µM | HEK293 TREx D1 cells, calcium flux, dopamine EC20 potentiation; in the data active = potentiation above about 30%; note: 0% is about no effect
Chronic BCR inh: inhibitors of chronic active B-cell receptor signaling | ABC-DLBCL IkBa-CBG/CBR reporter, luminescence ratio, 4 h | Potency, µM (top dose mostly 46.1 µM), without a hit: top-dose activity change, negative = inhibition, actives largely listed as inhibitors | 0.05% of 340,000 active | AID 493014; active = well fitted inhibition curve with a large enough effect in the signal ratio, with a control signal flat, not every such curve was filed as active; inconclusive = small, poorly fitted or top-dose-only effect, or effect the other way, or a change in a side signal; the % refers to the signal ratio;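 note: potency is the fitted concentration of half-maximal effect; plate controls were basal doxycycline-induced cells for no effect and cells given 10 µM MG132 for full effect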
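Doxycycline induced both beetle luciferases in TMD8 lymphoma cells; IKK-driven degradation limits the IkappaBalpha-fused green signal, while red luminescence normalises for cell number and nonspecific effects. Compounds tested up to 46 uM, 4 hrs.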
An asterisk follows results filed as active; ? = inconclusive; nt = not tested or not shown. Shown are actives, neighbours in structure and some others; about 6% of the full set was active somewhere.

SMILES | D1 agonist | D3 antag | DRD3 agonist | D1 antag | D1 potentiator | Chronic BCR inh
Cc1ccc(C2NC(=O)c3c(sc4c3CCN(C)C4)N2)o1 (stereo not given) | 8.0 | 4.4 | -6.0 | 9.9 | -5.0 | 3.1%
CO[C@@H]1[C@@H](O[C@@H]2O[C@H](C)[C@@H](O[C@H]3C[C@@](C)(O)[C@@H](OC(=O)CC(C)C)[C@H](C)O3)[C@H](N(C)C)[C@H]2O)[C@@H](CC=O)C[C@@H](C)C(=O)/C=C/C2OC2C[C@@H](C)OC(=O)C[C@H]1OC(C)=O (stereo not given in full) | nt | nt | 9.5 | nt | nt | nt
Cc1cc(Br)ccc1NC(=O)C1CCN(S(=O)(=O)c2cccc3nsnc23)CC1 | -2.5 | nt | -12.5 | 13.5 | -0.5 | nt
CNC(=S)N1CCN(c2ccccc2OC)CC1 | -0.4 | ? | -4.7 | -46.4* | -4.8 | ?
O=C(COC(=O)C1CCN(c2ccc(C(F)(F)F)cn2)CC1)Nc1ccc(Cl)cn1 | 9.1 | -5.8 | -7.8 | -58.9* | -18.1 | 0.9%
COc1ccc(C(O)(C(C)C)C(CN2CCOCC2)c2ccc(Cl)cc2)cc1 (stereo not given) | 2.2 | -54.9* | -6.6 | 25.7 | 2.5 | ?
COc1ccc(CCC(=O)NCCS(=O)(=O)N2CCN(c3ccccc3F)CC2)cc1 | 10.5 | 6.4 | -7.8 | -25.2 | -14.6 | -7.7%
CCNC(=S)N/N=C(\C)c1ccc2ccccc2c1 | -5.2 | nt | nt | 16.8 | 2.2 | ?
CCN(CC)c1ccc(/C=C(\C#N)C(=O)NCc2ccco2)cc1 | 47.9* | nt | nt | -12.3 | -8.1 | ?
O=C(COC(=O)C1(c2ccccc2F)CCCC1)NC1CCS(=O)(=O)C1 (stereo not given) | 3.2 | -61.8* | -5.1 | 14.9 | -2.1 | -11.9%
Cc1ccc(CNC(=O)CSc2nc(=O)n(Cc3ccco3)c3c2CCC3)cc1 | 0.0 | nt | -3.2 | nt | -0.2 | 7.6%
O=C(O)CC/C(=N\Nc1ccc(S(=O)(=O)N2CCOCC2)cc1[N+](=O)[O-])c1cccs1 | 2.4 | -62.5* | -10.0 | -8.4 | -4.0 | 5.0%
CCCN(CCC)C(=O)C(CCC(=O)OCCCN1CCN(CCOC(=O)Cc2c(C)n(C(=O)c3ccc(Cl)cc3)c3ccc(OC)cc23)CC1)NC(=O)c1ccccc1 (stereo not given) | nt | nt | -29.9 | nt | nt | nt
CCCCn1cc(C(=O)c2cc(Br)ccc2O)cc(C#N)c1=O | 31.3* | 25.5 | 4.0 | -21.0 | -9.4 | ?
O=C(NCCN1CCCCC1)c1ccc(Cn2c(SCc3ccc(F)cc3)nc3cccnc32)cc1 | -0.1 | nt | -9.0 | -32.3* | -0.1 | nt
CCOC(=O)C1CCN(S(=O)(=O)c2ccc(C(=O)OC)cc2)CC1 | 0.5 | -17.4 | 13.4 | -6.5 | -4.0 | nt
O=C(C1CC(=O)N(c2ccccc2)C1)N1CCN(c2ccc(F)cc2)CC1 (stereo not given) | 5.4 | -68.6* | -14.1 | -0.5 | -6.4 | -1.7%
Cc1cc(/C=N/NC(N)=S)c(C)n1-c1cccc(Cl)c1 | 12.5 | -0.8 | -8.2 | -1.7 | -2.8 | -15.7%
CCCCCCc1cc2cc(S(=O)(=O)c3ccc(F)cc3)c(=O)oc2cc1O | 23.5 | 11.6 | 48.8* | -12.8 | -4.3 | 16.4%
COc1cccc(-c2c(C(=O)N/N=C(\C)c3ccncc3)nnn2-c2nonc2N)c1 | 1.8 | -7.4 | 1.6 | 7.8 | -2.4 | 1.7%
O=S(=O)(c1ccccc1)c1nc(-c2ccccc2Cl)oc1N1CCCCCC1 | 14.1 | nt | -7.1 | 10.9 | 5.5 | nt
COc1cc(NC(=O)c2ccco2)c(OC)cc1NC(=O)CSc1ncc(-c2ccc(F)cc2)[nH]1 | 4.2 | 41.3 | 31.4* | -8.5 | -0.3 | ?
CC(=O)NC(C)(c1ccccc1)c1nc(-c2cccc(F)c2)cs1 (stereo not given) | nt | -17.9 | -15.3 | nt | nt | nt
Cc1c(Cl)cccc1NC(=O)CCCn1nc([N+](=O)[O-])cc1C | 2.2 | -19.7 | 4.2 | -8.7 | 2.2 | -2.1%
Cc1cc(C)c(NC(=O)c2cc(C)nc3c2c(C)nn3-c2cccc(F)c2)c(C)c1 | 6.3 | nt | 10.8 | 7.0 | -2.0 | nt
COc1ccc(CCNC(=O)Cn2nc(C)c3c(C)n(-c4ccc(C)cc4)nc3c2=O)c(OC)c1 | 2.1 | nt | -6.7 | -43.0* | -1.8 | -15.1%
Cc1ccc(Oc2nnc(-c3cccs3)c3ccccc23)cc1C | 1.0 | ? | -1.1 | -31.6* | -6.0 | -0.3%
